Drawing on PubChem BioAssay (NCI), this text covers growth for four molecules.

Structures are written as SMILES. Compounds without any hit were thinned out: in the full panel of roughly 83,000, 20% have a hit.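 Negative percent growth values reflect cell death: -40 means 40% of the cells present at the start died, and -100 means all died.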 Values without a mark were called inactive. The source made the active and inactive calls. How the source made its calls: active means growth percent below 10; inactive means the rest.

Among the test systems are NCI-H23 lung; NCI-H226 lung; HOP-62 NSCLC; NCI-H460 lung; NCI-H522 lung; A549/ATCC NSCLC; 786-0 renal; COLO 205 colon; DU-145 prostate; K-562 leukemia; MALME-3M melanoma; MDA-MB-231 breast; RXF 393 renal; SF-268 CNS; SF-295 CNS; SF-539 CNS; UACC-257 melanoma; M14 melanoma; HOP-92 NSCLC.
What all share (experiment): NCI-60 one-dose screen, 48 h (100 = growth as untreated, 0 = no growth, -100 = all killed)
What all share (conditions): 10 µM unless noted

For the molecule `NC(=S)N/N=C(\c1ccc(Cl)cc1)C1CC1`, the growth in the test on NCI-H23 lung is 89.7%; in the test with NCI-H226 lung, 74.7%; with HOP-62 NSCLC, 80.1%; in the test with NCI-H460 lung it was 102%; in the test on NCI-H522 lung, 97.3%; with A549/ATCC NSCLC, 92.5%. For the same molecule, the growth with 786-0 renal was 105%; in the test on COLO 205 colon it was 92.6%; with DU-145 prostate, 99%; with K-562 leukemia it was 38.3%; with MALME-3M melanoma it was 87.1%; with MDA-MB-231 breast, 70%. The growth with RXF 393 renal is 104%; with SF-268 CNS it was 98.2%; in the test on SF-295 CNS it was 83.1%; in the test on SF-539 CNS, 88.6%; in the test on UACC-257 melanoma, 63.7%; in the test on M14 melanoma it was 87.7%.

For `CC(=O)OCC(=O)C1(O)C(C)CC2C3C=C(C)C4=Cc5c(cnn5-c5ccccc5)CC4(C)C3C(O)CC21C` (stereo not drawn), the growth was 8.49% (active) in the test with NCI-H23 lung; 43.2% with NCI-H226 lung; 7.4% (active) with HOP-62 NSCLC; 6.3% (active) in the test on NCI-H460 lung; -0.484% (active) in the test on HOP-92 NSCLC; 4.55% (active) in the test on NCI-H522 lung. The growth was 24.5% in the test on A549/ATCC NSCLC; -39.2% (active) with 786-0 renal; -70.1% (active) in the test on COLO 205 colon; 27.1% in the test on DU-145 prostate; 2.57% (active) with K-562 leukemia; 25.6% in the test with MALME-3M melanoma. Moreover, the growth in the test with MDA-MB-231 breast is -11.2% (active); in the test on RXF 393 renal, -5.14% (active); with SF-268 CNS, 31.1%; in the test with SF-295 CNS it was -51.1% (active); in the test on SF-539 CNS, -21.3% (active); in the test with UACC-257 melanoma, 52.3%. For the same molecule, the growth with M14 melanoma is -4.56% (active).

Turning to `CN(Cc1ccccc1)c1nc(Cl)c(C2CC(c3ccc(Cl)cc3)=Cc3[nH][nH]c(=O)c32)s1` (stereo not drawn), the growth is 98.3% in the test on NCI-H23 lung; 97.1% with NCI-H226 lung; 101% with HOP-62 NSCLC; 92.7% in the test with NCI-H460 lung; 102% in the test on HOP-92 NSCLC; 89.7% in the test with NCI-H522 lung. The growth in the test on A549/ATCC NSCLC is 107%; with 786-0 renal, 89.4%; in the test on COLO 205 colon, 124%; in the test with DU-145 prostate it was 104%; in the test on K-562 leukemia, 42.5%; in the test with MALME-3M melanoma, 104%. In addition, the growth is 113% in the test on MDA-MB-231 breast; 92.1% in the test on SF-268 CNS; 90.2% with SF-295 CNS; 88.1% in the test on SF-539 CNS; 102% in the test on UACC-257 melanoma; 107% in the test on M14 melanoma.

Turning to `CCCc1cc2c(cc1Br)OCO2`, the growth in the test on NCI-H23 lung is 96.2%; with NCI-H226 lung, 106%; in the test with HOP-62 NSCLC, 84%; with NCI-H460 lung, 106%; in the test with HOP-92 NSCLC, 86.9%; with NCI-H522 lung it was 87.9%. Besides, the growth in the test on A549/ATCC NSCLC is 80.7%; in the test with 786-0 renal it was 89.3%; in the test with COLO 205 colon, 109%; with DU-145 prostate it was 111%; with K-562 leukemia, 121%; in the test on MALME-3M melanoma, 117%. Besides, the growth was 113% in the test on MDA-MB-231 breast; 106% with SF-268 CNS; 96.5% in the test with SF-295 CNS; 98.8% in the test on SF-539 CNS; 91.5% in the test with UACC-257 melanoma; 88.5% in the test on M14 melanoma.
